Source: PubChem BioAssay (several laboratories)
Most compounds without a hit are left out; they make up all but 4.5% or so of the library.
Efflux pump mplx: inhibitors of Candida efflux pumps in yeast, primary screen, S. cerevisiae, Nile Red, multiplex; S. cerevisiae Candida pump triplex; inhibition, % at 10 µM; 0.44% of 330,000 active; AID 485275, 2010;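 active means plate passing quality check with inhibition over a set limit, or well fluorescence over plate mean plus 4 SD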;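 further: Nile Red retained in pooled yeast measured as flow cytometry median fluorescence; higher means more Nile Red kept so more efflux inhibition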
Rce1 inhib: yeast Rce1p protease inhibitors, primary screen, biochemical, fluorescence, cell-free homogeneous | yeast membranes, quenched prenylated peptide cleavage fluorescence | 0.27% of 290,000 active | CAAX prenyl protease 2 (Saccharomyces cerevisiae (strain ATCC 204508 / S288c)), Q03530 | calls only | AID 2563, 2010;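 active means fall in fluorescence gain of 50% or more versus controls, with final raw signal at or below 3038400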
GRK2 aptamer HTS: compounds blocking aptamer binding on GRK2 – biochemical, human GRK2, bead flow cytometry, HTS, primary screen. Beta-adrenergic receptor kinase 1 (Homo sapiens), P25098. FAM-aptamer displacement from GRK2. inhibition of aptamer binding, % at 10 µM. 0.59% of 330,000 active;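 active means inhibition of aptamer binding above 40%, roughly 3 SD of noise, on plates passing a quality check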;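 further: median bead fluorescence of bound FAM aptamer so fluorescent compounds give negative values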
Rtt109 Vps75: inhibitors of C. albicans Rtt109/Vps75 HAT, primary screen, biochemical, ThioGlo CoA-SH fluorescence, plate reader; purified Rtt109/Vps75, 4 h; Histone acetyltransferase RTT109 (Candida albicans (strain SC5314 / ATCC MYA-2876)), …; inhibition, % at 34.9 µM; 0.16% of 330,000 active;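 active means inhibition of at least 50% in every replicate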
Target sequence (Q5AAJ8 whole entry, looked up): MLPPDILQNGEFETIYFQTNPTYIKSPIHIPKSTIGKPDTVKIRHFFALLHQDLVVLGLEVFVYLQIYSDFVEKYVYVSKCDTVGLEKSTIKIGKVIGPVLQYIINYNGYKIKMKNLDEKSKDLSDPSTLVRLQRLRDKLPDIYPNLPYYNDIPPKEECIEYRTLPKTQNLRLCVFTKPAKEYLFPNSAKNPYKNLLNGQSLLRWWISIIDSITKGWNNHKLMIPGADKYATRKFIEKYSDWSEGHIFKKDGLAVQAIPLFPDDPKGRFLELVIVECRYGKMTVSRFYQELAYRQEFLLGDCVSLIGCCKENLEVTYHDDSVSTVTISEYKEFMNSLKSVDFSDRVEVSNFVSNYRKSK
ALR inh: inhibitors of human ALR sulfhydryl oxidase, primary screen, biochemical, H2O2 detection, HRP-luminol luminescence, single point; FAD-linked sulfhydryl oxidase ALR (Homo sapiens), P55789; purified ALR, DTT oxidation; inhibition, % (no concentration beside the values); 3.8% of 290,000 active;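 active means mean replicate inhibition above about 79%, with every replicate also reaching it, limit read from the data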
Target sequence (P55789 whole entry, looked up): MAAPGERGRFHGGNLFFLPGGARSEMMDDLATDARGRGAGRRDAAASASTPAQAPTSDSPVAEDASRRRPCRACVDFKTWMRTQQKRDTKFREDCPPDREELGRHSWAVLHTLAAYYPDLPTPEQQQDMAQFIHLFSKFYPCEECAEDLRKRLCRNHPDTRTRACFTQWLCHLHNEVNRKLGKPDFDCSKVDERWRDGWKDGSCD
HDAC3 inh: HDAC3 deacetylase inhibitors, primary screen, biochemical, fluorescence, cell-free homogeneous | Histone deacetylase 3 (Homo sapiens), O15379 | recombinant HDAC3, fluorogenic peptide/trypsin coupled | inhibition, % at 8.3 µM | 0.15% of 320,000 active; in the data active means inhibition above about 26%, passing the limit was not always enough
GRK2 CP1: GRK2 aptamer-displacing inhibitors, retest, confirmation, biochemical, cherry pick 1, bead flow cytometry | shares compounds with GRK2 aptamer HTS | bead-bound GRK2, FAM-aptamer displacement | aptamer displacement, % at 10 µM | 4% of 2,000 active | AID 504451, 2011;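 active means aptamer displacement above 40%, near three times the noise of non-fluorescent compounds, on plates passing quality checks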;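 further: negative values mostly reflect intrinsic compound fluorescence rather than true enhancement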
Aptamer quench: counter-screen for GRK2 aptamer inhibitors: fluorescent aptamer quenchers. fluorescence change (kMESF span), kMESF (no concentration beside the values). Fluorescent RNA aptamer beads, quenching, flow cytometry; stronger effect = higher value. 110 tested, under 10 active. shares compounds with GRK2 aptamer HTS;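 active means compounds whose bead fluorescence drops by more than 37 kMESF across the dose range, marking them as dye quenchers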
Aptamer quench SP: counter-screen for GRK2 aptamer inhibitors: fluorescent aptamer quenchers | shares compounds with GRK2 aptamer HTS | Carboxyfluorescein RNA aptamer on beads, flow cytometry quenching; stronger effect = lower value | fluorescence response (% of DMSO), % at 10 µM | 2,000 tested, under 10 active | AID 504580;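 active means compounds that quench the bead-bound fluorescent RNA probe, cutting fluorescence to under half of the solvent control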;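 further: counterscreen run without GRK2 so only probe quenching by compound is measured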
GRK2 CP2: GRK2 aptamer-displacing inhibitors, hit retest, confirmation, biochemical, cherry pick 2, bead flow cytometry; 360 tested, under 10 active; bead-bound GRK2, FAM-aptamer displacement; inhibition of aptamer binding, % at 10 µM; AID 504782, 2011; shares compounds with GRK2 aptamer HTS;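 active means inhibition of aptamer binding above 40%, about triple the noise seen with nonglowing compounds, on plates passing quality control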;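 further: negative values mostly come from compounds that fluoresce themselves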
FAM quench CP2: counter-screen for GRK2 binding hits: quenchers of fluorescent RNA aptamer | fluorescence response vs DMSO, % at 10 µM | carboxyfluorescein RNA aptamer beads, flow cytometry quenching; stronger effect = lower value | shares compounds with GRK2 aptamer HTS | AID 588494 | 360 tested, under 10 active;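 active means response vs DMSO under 50%, meaning signal dropped by over half, treated as fluorescence quencher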;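 further: labelled aptamer on streptavidin beads without GRK2 as a quench counter-screen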
Numbers stand for hits; - = inactive; ? = inconclusive; . = no result given.

SMILES	Efflux pump mplx	Rce1 inhib	GRK2 aptamer HTS	Rtt109 Vps75	ALR inh	HDAC3 inh	GRK2 CP1	Aptamer quench SP	others
COc1ccc(C(=O)C2CCCN(Cc3cnc(N4CCOCC4)s3)C2)cc1F (centres undefined)	-	-	-	-	.	-	-	-
CC1=C(C(=O)Nc2cc(C(=O)N(C)Cc3ccccc3)ccc2C)SCCO1	-	-	-	-	-	-	-	-
Cn1c(SCC(=O)Nc2ccc(F)cc2)nc2c(c1=O)SCC2	-	-	-	-	-	.	.	.
O=S(=O)(c1ccccc1)C1CC1(c1ccccc1)c1ccccc1 (centres undefined)	.	.	.	-	.	.	.	.
CCOc1ccc(OCC(=O)OCC(=O)N2CCN(S(=O)(=O)c3ccc(C)cc3C)CC2)cc1	.	.	.	-	.	.	.	.
C=C(C)C(=O)Nc1cccc(C2=NOC3(C2)C[C@H](C(N)=O)N(C(=O)/C=C/C)C3)c1 (some centres undefined)	-	-	70.0	-	.	-	50.0	-	Aptamer quench=-
CC(C)CCNC(=O)c1ccc(-n2cnc3cccnc32)cc1	-	-	45	-	-	-	-	-
O=C(Nc1nc2ccc(S(=O)(=O)N3CCCCC3)cc2s1)c1cccnc1	-	-	-	-	-	-	.	.
NC(CO)C(O)c1ccc([N+](=O)[O-])cc1 (centres undefined)	-	-	98.0	-	-	-	-	-
O=c1c(-c2cc3ccccc3o2)[n+]([O-])c2ccccc2n1OCc1ccccn1	-	-	-	-	-	-	.	.
CC(=O)c1cccc(NC(=O)CSCc2ccccc2)c1	-	-	43	-	97	-	-	-
Cc1ccc2c(c1)C(c1ccc(N3CCOCC3)cc1)=NNC(c1cccs1)=N2	-	-	100.0	-	-	?	-	-
COc1cccc(N=C2CC(C)(C)CC(=O)/C2=C(/O)c2ccccc2)c1	-	-	95.0	-	-	-	-	-
O=C(Nc1ccccc1C(=O)Nc1ccc(Br)cn1)c1ccccc1Cl	-	.	44.0	-	.	-	.	.	GRK2 CP2=-;FAM quench CP2=-
O=C(COC(=O)/C=C/c1ccc(F)cc1)NC1CCCCCC1	-	.	-	-	-	-	.	.
Cc1nc(N2CCN(C(=O)c3ccco3)CC2)c2c3c(sc2n1)CCCC3	-	-	-	-	-	-	-	-
O=C(Nc1nccs1)C(c1ccccc1)N1CCCCC1 (centres undefined)	-	-	61.0	-	-	-	-	-
C=C(C)C(=O)Nc1cccc(C2=NOC3(C2)C[C@H](C(N)=O)N(C(=O)c2ccccc2)C3)c1 (some centres undefined)	-	-	48	-	.	-	-	-	Aptamer quench=-
COc1ccc(C(=O)NC(=S)Nc2ccc3[nH]c(=O)[nH]c3c2)cc1	-	-	-	-	.	-	.	.
O=C(NCC1CCCO1)c1cn(Cc2ccccc2)nc1-c1ccc(Cl)cc1 (centres undefined)	-	.	45	-	.	-	-	-
COc1cc(C(=O)Nc2ccncc2)cc(OC)c1OC	-	-	-	-	-	-	.	.
COCCNC(=O)C(c1ccc(C)o1)N(Cc1ccc(OC)cc1)C(=O)Cn1nnc2ccccc21 (centres undefined)	-	-	44.0	-	-	-	-	-
CCN(C(=O)COC(=O)c1cc(=O)[nH]c2ccccc12)C1CCS(=O)(=O)C1 (centres undefined)	-	-	49.0	-	-	-	-	-
COC(=O)C1=C(C)Nc2[nH]c(=S)[nH]c(=O)c2C1c1ccc(O)cc1 (centres undefined)	-	-	-	-	-	.	.	.
CN(CC(=O)Nc1ccccc1Cl)C(=O)COC(=O)c1ccccc1[N+](=O)[O-]	-	-	-	-	-	-	.	.
SMILES	Efflux pump mplx	Rce1 inhib	GRK2 aptamer HTS	Rtt109 Vps75	ALR inh	HDAC3 inh	GRK2 CP1	Aptamer quench SP	others
O=C(NCC1CCCN(C(=O)NCc2ccccc2)C1)c1ccc2c(c1)OCO2 (centres undefined)	-	-	-	-	.	-	-	-
CC1CCCC(NCC(O)COC(c2ccc(F)cc2)c2ccc(F)cc2)C1C (centres undefined)	-	-	-	-	-	-	-	-
CC(C)(C)SCCNC(=O)/C=C/c1ccc(F)cc1	-	-	-	-	-	-	.	.
CC12C(=O)N(c3ccccc3C(=O)O)C(=O)C1C1C=CC2C1 (centres undefined)	-	-	79.0	-	-	-	-	-
COc1cc2c(cc1OC)CN(C(=O)c1cc(S(=O)(=O)N3CCOCC3)c(Cl)cc1Cl)CC2	-	-	-	-	-	-	.	.
O=C(CSc1nnc(Nc2ccccc2F)s1)NCc1ccco1	.	.	.	-	.	.	.	.
Cc1ccc(Sc2cnn(-c3ccccc3)c(=O)c2Cl)cc1	-	-	-	-	-	-	.	.
C=C(C)C(=O)Nc1cccc(C2=NOC3(C2)C[C@@H](C(N)=O)N(C(=O)/C=C/CC)C3)c1 (some centres undefined)	-	-	61.0	-	.	-	41.2	-	Aptamer quench=-
Cc1nn(-c2ccccn2)c2c1C(=O)CC(C)(C)C2Br (centres undefined)	-	-	-	-	-	.	.	.
Cc1ccc(C)c(N2N=C(C(=O)N(CC(C)C)c3c(N)n(Cc4ccccc4)c(=O)[nH]c3=O)CCC2=O)c1	-	-	-	-	-	-	-	-
Cc1ccc(Cl)cc1NC(=O)COC(=O)c1ccccc1O	-	-	85	-	-	-	-	-
COc1ccc2nc(NC(=O)CSc3nnnn3C3CCCCC3)sc2c1	-	-	51.0	.	-	-	-	-
N#Cc1ccccc1S(=O)(=O)N1CCN(CC(O)COc2ccccc2F)CC1 (centres undefined)	-	-	54	-	-	-	-	-
CCCc1cc(=O)oc2c(CN3CCN(C)CC3)c(O)ccc12	-	?	51	-	-	-	-	-
